An excerpt weighted towards active compounds, which were near 12% of everything screened.
Sm TGR inh: S. mansoni TGR enzyme inhibition; Q962Y6; 3% of 360,000 active; purified TGR, DTNB reduction, TNB absorbance 405 nm; Potency, µM (top dose mostly 114 µM), without a hit: at the highest dose activity change, negative = inhibition, usual class: inhibitors; further: on the % scale 0 is the no-effect control and ±100 the full control effect; nearly all actives have a fitted effect of over 60% in size
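TGR 20 nM + NADPH 100 uM (dispensed conc.), cpd preinc 15 min RT; start with NADPH (500 uM addition) then DTNB (15 mM addition). Kinetic TNB absorbance, 405 nm filter. Four-parameter Hill fit across titration.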
SARS PLP yeast: SARS-CoV PLP inhibition in yeast; S. cerevisiae expressing SARS-CoV PLpro, growth rescue; Potency, µM (titrated, usually from 32.9 µM), for the others: at the highest dose activity, positive = growth rescue, actives largely listed as activators; 0.19% of 330,000 active; AID 485353; calls by dose curve; further: 0% is about no effect; nearly all actives have a fitted effect of over 55% in size
Pf growth 48h: inhibits P. falciparum growth in the first generation, 48 h | Potency, µM (series often up to 28.7 µM), for the others: at the top dose activity change, negative = inhibition, usual class: inhibitors | AID 504832 | P. falciparum luciferase growth in erythrocytes, 48 h | 5.9% of 310,000 active; further: on the % scale 0 is the no-effect control and ±100 the full control effect
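In quantitative HTS format, infected erythrocytes bearing luciferase-reporter parasites were treated for a single generation at 37 C. Luminescence after adding detection reagent served as the growth measure.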
AmpC inh detg: inhibitors of E. coli AmpC beta-lactamase with detergent; P00811; AmpC hydrolysis of nitrocefin, absorbance 480 nm, 0.01% Triton; Potency, µM (series often up to 114 µM), without a hit: top-dose activity change, negative = inhibition, actives largely listed as inhibitors; 0.041% of 370,000 active; AID 485294;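 further: 0% = no-compound wells and -100% = no-enzyme wells; nearly all actives have a fitted effect of over 25% in size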
Target sequence (P00811 whole entry, looked up): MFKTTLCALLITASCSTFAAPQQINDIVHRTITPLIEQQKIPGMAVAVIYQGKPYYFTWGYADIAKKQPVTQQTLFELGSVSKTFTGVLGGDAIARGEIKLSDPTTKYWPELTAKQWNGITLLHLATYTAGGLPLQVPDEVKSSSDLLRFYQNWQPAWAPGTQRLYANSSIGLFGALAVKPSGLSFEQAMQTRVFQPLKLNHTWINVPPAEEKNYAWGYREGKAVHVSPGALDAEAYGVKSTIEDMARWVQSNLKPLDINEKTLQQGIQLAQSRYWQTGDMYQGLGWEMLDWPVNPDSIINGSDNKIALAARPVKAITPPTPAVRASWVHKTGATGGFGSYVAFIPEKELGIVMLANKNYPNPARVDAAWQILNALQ
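AmpC (5.3 nM in the dispensed reagent) in 20 mM phosphate pH 7.0 with 0.01% (detergent screen) or 0.0001% Triton X-100 was preincubated with compounds for 15 min at room temperature. Nitrocefin was then added from an 800 uM solution, and hydrolysis was followed at 480 nm.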
Pf growth 96h: inhibits malaria parasite growth, 96 h | P. falciparum luciferase reporter growth, 96 h | Potency, µM (top dose mostly 28.7 µM), for inactives: top-dose activity change, negative = inhibition, most hits filed as inhibitors | 6.9% of 320,000 active | AID 504834; further: on the % scale 0 is the no-effect control and ±100 the full control effect
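Infected RBCs, 2% Hct / 0.05% parasitemia final; luciferase-reporter P. falciparum; cpd 96 h, 37 C, 5% CO2; luciferase detection reagent; luminescence.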
AmpC inh no detg: AmpC beta-lactamase inhibition without detergent. 0.52% of 330,000 active. Potency, µM (top dose mostly 57.1 µM), without a hit: at the top dose activity change, negative = inhibition, usual class: inhibitors. P00811. AmpC nitrocefin hydrolysis, absorbance 480 nm, 0.0001% Triton. AID 485341;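 further: plate controls were no compound for no effect and no enzyme for full effect; nearly all actives have a fitted effect of over 20% in size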
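20 mM phosphate pH 7.0 + 0.01% (detergent screen) or 0.0001% Triton X-100; 5.3 nM AmpC reagent; cpd preinc 15 min RT; nitrocefin (800 uM stock) to start; A480 q20 s × 4 min; Activity was normalised to no-enzyme and no-compound control wells.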
Numbers without * were called inactive; i = inactive; ? = inconclusive; · = no result given; [ ] = dose if it differs, or a comment. Unless noted, the call rests on the fitted dose curve; in most records, active means well fitted curve in the direction sought with a large enough effect; inconclusive means small, poorly fitted or top-dose-only effect, or another doubt; inactive means no such curve, though single readings can be large; an effect the other way counts as inactive or inconclusive. Potency means the concentration at half of the fitted maximal effect.

SMILES	Sm TGR inh	SARS PLP yeast	Pf growth 48h	AmpC inh detg	Pf growth 96h	AmpC inh no detg
N#Cc1ccc(-c2csc(NNC(=O)c3ccc(Br)cc3)n2)cc1	-13.1%	-8.4%	1.65µM*	?	2.94µM*	?
O=C(COC(=O)c1ccccn1)NCCCc1ccccc1	6.2%	-8.8%	40.0%	-5.0%	0.0%	-12.0%
COc1ccc(/C=N/N=C2/CC(C)(C)Cc3n[nH]c(=O)cc32)cc1	12.6µM*	1.7%	-19.5%	-2.2%	i	-15.7%
CN1CC(=O)N(CC(=O)Nc2ccc(N(C)C)cc2)c2ccccc2C1=O	50.1µM*	·	31.3%	0.8%	9.2%	·
O=C(NNC(=O)c1ccccn1)c1cccc([N+](=O)[O-])c1	1.0%	-1.3%	13.1µM*	-3.8%	16.6%	-8.9%
COC(=O)c1ccc(OC)c(Cn2c(=O)n(-c3cccc(Cl)c3)c(=O)c3c4c(sc32)CN(C(C)=O)CC4)c1	6.0%	·	·	17.1%	·	·
CCCNC(=O)c1ccc(CN2CCc3ccccc3C2)cc1	1.4%	-14.7%	10.4µM*	0.0%	249.0%	-11.9%
COc1cccc(CN2CCNC(=O)C2CC(=O)N(C)C2CCCCC2)c1 (configuration not stated)	44.7µM*	?	-17.7%	-3.2%	?	80.9%
O=C(O)c1ccc2c(c1)C(=O)N(c1nccs1)C2=O	28.3%	1.4%	3.29µM*	0.4%	7.1%	-13.6%
CCC1C/C(=C\c2cc(OC)c(OC)cc2OC)C(=O)/C(=C/c2cc(OC)c(OC)cc2OC)C1 (configuration not stated)	-20.9%	0.2%	5.22µM*	-2.1%	?	77.9%
O=C(CCN1C(=O)c2ccccc2C1=O)N1CCC(c2ccccc2)C1 (configuration not stated)	-32.1%	-1.1%	6.5%	-0.3%	·	2.3%
CCCN=C1N(CC)C[C@@H]2[C@@H]3C(=O)N(C)C(=O)[C@@H]3[C@](C)(C(=O)OC)N12	·	5.4%	·	·	·	-15.0%
CC1CCN(c2nc3ccc(C(=O)NCc4ccc(Cl)cc4)cc3s2)CC1	1.6%	·	·	17.9%	·	·
Cc1ccnc(NC(c2cc(C)ccc2O)c2ccc3cccnc3c2O)c1 (configuration not stated)	0.355µM*	·	·	6.5%	·	·
C[C@H](CO)N1C[C@H](C)[C@@H](CN(C)Cc2ccc(C(=O)O)cc2)Oc2c(NS(=O)(=O)c3ccc(F)cc3)cccc2C1=O	·	-1.3%	·	·	·	-7.4%
CN(CCO)c1cc(NCCCN2CCC(Cc3ccccc3)CC2)c2nonc2c1[N+](=O)[O-]	-1.7%	-4.9%	10.4µM*	?	-6.8%	-10.8%
COc1ccc(C2C=C(c3ccc(Br)s3)Nc3ncnn32)cc1OC (configuration not stated)	50.1µM*	-24.9%	?	-2.1%	-2.9%	19.0%
Cc1nn(C)c(C)c1/C=N/N=C1\CCC2C3CCc4cc(O)ccc4C3CCC12C (configuration not stated)	29.3%	-6.0%	2.94µM*	?	·	-7.3%
Cc1ccc(NC(=O)N2CCC(CN3CCCC3)CC2)c(C)c1	-21.8%	·	·	-3.7%	·	·
CCC(C)NC(=O)CCn1c(-c2ccccc2)cc(C(C)=O)c1C (configuration not stated)	-2.0%	4.1%	7.4%	-4.7%	?	-14.2%
CC(C)CCC[C@@H](C)[C@H]1CC[C@H]2[C@@H]3CC[C@@H]4C[C@H](O)CC[C@]4(C)[C@H]3CC[C@]12C	·	·	-3.6%	·	-16.7%	·
COc1cc(OC)c(NC(=O)CSC2=Nc3ccccc3N=C(c3ccc(F)cc3)C2)cc1Cl	3.8%	·	·	1.2%	·	·
COc1ccc(-c2nc(CN3CCN(C(=O)c4ccco4)CC3)c(C)o2)c(F)c1	50.1µM*	2.6%	?	-11.2%	?	130.1%
CC(C)CS(=O)(=O)c1oc(-c2ccc(F)cc2)nc1S(=O)(=O)c1ccccc1	1.12µM*	·	·	-6.6%	·	·
Cc1ccc(NC(=O)C(Cc2ccccc2)NS(=O)(=O)c2cccc3nsnc23)c(C)c1 (configuration not stated)	-16.9%	·	·	0.3%	·	·

Source: PubChem BioAssay (National Center for Advancing Translational Sciences (NCATS))
